In PubChem BioAssay (NCI):
About 83,000 compounds went through this panel and 20% of them were active in at least one assay; those are over-represented in the sample as a whole.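 Each cell line was grown in a 96-well plate and treated with one concentration of compound for 48 hours. Values below 10 were considered active.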 Calls of active or inactive are those of the source.

System: M14 melanoma
Test: NCI-60 one-dose screen, 48 h (100 = growth as untreated, 0 = no growth, -100 = all killed)
Conditions: 10 µM unless noted

Compound	growth
CC(=O)Oc1ccccc1C(=O)Nc1cc(C(C)C)ccc1C	33.2% (inactive)
COc1ccc(/C=N/NC(=O)c2[nH]c3ccc(Br)cc3c2-c2ccccc2)s1	6.17% (active)
O=C(CN1C(=O)/C(=C/c2ccccc2)SC1=S)N1CCOCC1	88.5% (inactive)
COc1ccc(-c2nc3ccc(-c4nnc(SCC(=O)Nc5ccc(C(=O)/C=C/c6ccc(Cl)cc6)cc5)o4)cc3[nH]2)cc1OC	108% (inactive)
CN1C(=S)N(C)C2C1NN=C1SC(c3ccccc3)=CC(=O)N12 (centres undefined)	101% (inactive)
CN(C)c1ccc(/C=C2\Cc3c(F)ccc(Br)c3C2=O)cc1	92.1% (inactive)
CN(C)S(=O)(=O)c1oc(-c2ccccc2)nc1C#N	27.5% (inactive)
CC(C)(C)OC(=O)N1C(=O)c2c(c3c4ccccc4[nH]c3c3ccc4ccccc4c23)C1=O	37.3% (inactive)
Cc1[nH]nc2ncc(C#Cc3cncc(C(=O)Nc4ccc(CN5CCN(C)CC5)c(C(F)(F)F)c4)c3)cc12	-17.1% (active)
C#Cc1nc(C2=C(C)C(=N\O)/C(=N/O)C2)cs1	89.6% (inactive)
O=c1[nH]c2ccccc2cc1CSc1ccccc1Nc1nccc(-c2ccc(C(F)(F)F)cc2)n1	92.1% (inactive)
COC1CCN(Cc2ccc3c(NNC(=O)c4cnccn4)nc4cc(F)ccc4n23)C1 (centres undefined)	3.22% (active)
O=C(CN1CCOCC1)NNc1ncnc2ccccc12	55.2% (inactive)
Cn1c(SCC(=O)Nc2ccc(-c3nc4ccc([N+](=O)[O-])cc4[nH]3)cc2)nc2ccccc2c1=O	96.3% (inactive)
O=C(CSc1nc2sc3c(c2c(=O)n1-c1ccc(Cl)cc1)CCCC3)N/N=C/c1ccc(F)cc1	90.5% (inactive)
O=c1/c(=C\c2ccc(-c3ccccc3)o2)sc2nc(-c3ccccc3)nn12	100% (inactive)
COC(=O)C1CCCN(S(=O)(=O)/N=C2\NC(=O)NC2=C(Cl)Cl)C1 (centres undefined)	99.3% (inactive)
Clc1ccc2c(NCCCN3CCOCC3)c3oc4ccc(Cl)cc4c3nc2c1	97.5% (inactive)
N#Cc1nc(-c2ccccc2)oc1N1CC[C@@H](CO)C1	103% (inactive)
O=C(c1ccc(O)cc1)C1[C@H](c2ccc(Cl)cc2)[C@@H](c2ccccc2)NC12C(=O)Nc1ccc(Cl)cc12 (some centres undefined)	47.7% (inactive)
COc1cccc(OC)c1-c1nnn(C)c1C(=S)N1CCN(c2ccc([N+](=O)[O-])cc2Cl)CC1	97% (inactive)
CCCC(=O)NC(c1cccc(N(C)C)c1)c1cc(C)c2cccnc2c1O (centres undefined)	49.3% (inactive)
CC(=O)Oc1ccccc1C(=O)Nc1ccc(C(=O)/C=C/c2ccncc2)cc1	30.3% (inactive)
C#Cc1nc(C2=C(C)C(OC(=O)CCC(=O)O)CC2)cs1 (centres undefined)	103% (inactive)
